RGS8-Gao – human RGS8-Galphao interaction regulation; AID 1423; multiplexed bead flow cytometry, RGS8-Galphao binding; actives lie on both sides; P09471; response (percent of control binding), % at 10 µM; 220,000 tested, 0.34% active; in the data active = response below about 60% or above about 140%; inactive = in between;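 note: Galphao activated as the GDP aluminium fluoride complex binding bead-coupled RGS8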
Target sequence (P09471 whole entry, looked up): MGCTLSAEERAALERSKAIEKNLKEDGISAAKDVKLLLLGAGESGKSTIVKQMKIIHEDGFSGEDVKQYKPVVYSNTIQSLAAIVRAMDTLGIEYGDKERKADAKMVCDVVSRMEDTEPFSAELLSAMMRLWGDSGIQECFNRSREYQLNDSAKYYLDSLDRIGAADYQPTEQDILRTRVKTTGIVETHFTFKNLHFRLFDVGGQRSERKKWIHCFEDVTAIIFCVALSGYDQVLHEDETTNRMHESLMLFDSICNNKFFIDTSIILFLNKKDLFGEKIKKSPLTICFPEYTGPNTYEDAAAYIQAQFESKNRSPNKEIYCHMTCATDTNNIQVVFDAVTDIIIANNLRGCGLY
RGS7-Gao reg – modulates binding of RGS7 to human Galphao. Multiplexed bead flow cytometry; actives lie on both sides. binding response (% of control), % at 10 µM. 220,000 tested, 0.35% active. AID 1439; in the data active = binding response below about 49% or above about 150%; inconclusive = no clear call, values can overlap the other calls; inactive = in between;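 note: fluorescent Galphao held in activated GDP-AlF4 state binding bead-coupled RGS7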
Avidin bead fluor – compound fluoresces at 488/530 nm on avidin beads; compound fluorescence 488/530 nm, flow cytometry; active compounds read high; fluorescence (KMESF) at 10 µM; 220,000 tested, 0.38% active; in the data active = fluorescence above about 47
RGS4-Gao reg – human RGS4-Galphao interaction regulation; P09471; Multiplexed bead flow cytometry, RGS4-Galphao binding; actives lie on both sides; binding response (% of control), % at 10 µM; 220,000 tested, 0.33% active; AID 1415; in the data active = binding response below about 49% or above about 150%; inactive = in between;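 note: fluorescent Galphao activated with aluminum fluoride binding bead-coupled RGS4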
RGS16-Gao – RGS16-Galphao interaction regulator (human); bead-based flow cytometry RGS16-Galphao binding, fluorescence; actives lie on both sides; 220,000 tested, 0.38% active; AID 1441; binding response (% of control), % at 10 µM; O15492+P09471;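 note: Galphao activated by GDP with aluminum fluoride before binding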
Target sequence (O15492 whole entry, looked up): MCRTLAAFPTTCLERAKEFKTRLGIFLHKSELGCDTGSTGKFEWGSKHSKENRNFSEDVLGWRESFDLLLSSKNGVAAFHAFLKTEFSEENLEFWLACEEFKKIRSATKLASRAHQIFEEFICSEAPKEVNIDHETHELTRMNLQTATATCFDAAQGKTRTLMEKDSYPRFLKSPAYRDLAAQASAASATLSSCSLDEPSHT
Target sequence (P09471 whole entry, looked up): as the sequence (P09471 whole entry, looked up) above
GSH bead fluor – compound fluoresces at 488/530 nm on GSH beads; GSH beads flow cytometry, compound fluorescence 488/530 nm; active compounds read high; fluorescence (KMESF) at 10 µM; 190,000 tested, 0.25% active; AID 1776; in the data active = fluorescence above about 89;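 note: glutathione beads carrying GST-tagged Bcl family fusion proteins plus one bare bead set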
RGS-Gao – regulators of human RGS4-Galphao interaction; shares compounds with RGS16-Gao; multiplexed bead flow cytometry, RGS–Galpha-o binding; RGS4–Galpha-o binding response, % at 10 µM; 1,600 tested, 99% active; AID 1504;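 note: fluorescently labeled Galpha-o bound to GDP with aluminium fluoride binding biotinylated RGS beads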
Biotin-avidin – biotin-avidin bead binding disruption counter-screen | 1,700 tested, under 10 active | inhibition, % at 10 µM | streptavidin beads, fluorescein-biotin binding, flow cytometry | shares compounds with RGS16-Gao;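 active = inhibition above 50%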;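 note: median green fluorescence of gated singlet beads compared with DMSO control wells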
RGS8-Gao confirm – confirmation of regulators of human RGS8-Galphao interaction | bead-based flow cytometry RGS8-Galphao binding, fluorescence; actives lie on both sides | shares compounds with RGS16-Gao | binding response (% of control), % at 10 µM | AID 1836 | 1,700 tested, 3% active; in the data active = binding response below about 72% or above about 130%; inactive = in between;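 note: Galphao activated as GDP AlF4 complex before binding bead RGS8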
RGS7-Gao single – RGS7-Galphao interaction regulation, single point confirmation; shares compounds with RGS16-Gao; bead-based flow cytometry RGS7-Galphao binding; actives lie on both sides; response (percent of control binding), % at 10 µM; 1,700 tested, 7.8% active; in the data active = response below about 75% or above about 130%; inactive = in between;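 note: fluorescent Galphao activated with GDP and aluminum fluoride binding bead-coupled RGS7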
RGS16-Gao conf – confirmation of regulators of human RGS16-Galphao interaction. shares compounds with RGS16-Gao. bead-based flow cytometry, RGS16-Galphao binding; actives lie on both sides. response (% of control binding), % at 10 µM. 1,700 tested, 4% active. AID 1838; in the data active = response below about 74% or above about 130%; inactive = in between;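 note: Galphao activated as the GDP aluminium fluoride complex binding bead-coupled RGS16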
RGS4-Gao confirm – confirmation of regulators of human RGS4-Galphao interaction; shares compounds with RGS16-Gao; RGS4-Galphao binding, multiplexed bead flow cytometry; actives lie on both sides; binding response (% of control), % at 10 µM; 1,700 tested, 4% active; AID 1840; in the data active = binding response below about 74% or above about 130%; inactive = in between
RGS19-Gao single – confirmation of regulators of human RGS19-Galphao interaction | bead-based flow cytometry RGS19-Galphao binding; actives lie on both sides | shares compounds with RGS16-Gao | response (percent of control binding), % at 10 µM | 1,700 tested, 5% active; in the data active = response below about 50% or above about 160%; inactive = in between
A number is an active result; . = inactive; ? = inconclusive; / = not tested or not shown; [ ] = remark or other dose. Rows were chosen to be rich in hits. Some 1.2% of all compounds tested hit in one or more screens of this group. Unless noted, the rule behind the calls is not given here.

SMILES | RGS8-Gao | RGS7-Gao reg | Avidin bead fluor | RGS4-Gao reg | RGS16-Gao | GSH bead fluor | Biotin-avidin | RGS8-Gao confirm | RGS7-Gao single | RGS16-Gao conf | RGS4-Gao confirm | RGS19-Gao single | others
CCC12CN3CCN(CC(C3)/C1=N\NC(=O)c1ccc(Cl)cc1)C2 | . | . | . | . | . | . | / | / | / | / | / | /
CC(C)N1CCN(Cc2cccn2-c2nccs2)CC1CCO (stereo unspecified) | . | 192[activator] | 56 | . | . | . | . | . | . | . | . | . | RGS-Gao=115
COc1ccc(-c2cc(C(F)(F)F)nc(SCC(=O)NCc3cnn(C)c3C)n2)cc1OC | . | . | . | . | . | . | / | / | / | / | / | /
CCOC(=O)c1c(C)[nH]c(C(=O)COC(=O)C2CC(=O)N(Cc3ccccc3)C2)c1C (stereo unspecified) | 163.2[activator] | 218.2[activator] | 97 | 166.2[activator] | . | 239 | . | . | . | . | . | .
c1ccc(-c2ccccc2OCCCN2CCOCC2)cc1 | . | . | . | . | . | . | / | / | / | / | / | /
O=C(Cn1ccc(C(F)(F)F)n1)N=Nc1c(O)[nH]c2ccc(Br)cc12 | . | . | . | . | . | . | / | / | / | / | / | /
CC(Oc1ccc(Cl)cc1Cl)c1nc(-c2ccc(NC(=O)c3cccnc3)cc2)no1 (stereo unspecified) | . | . | . | . | . | . | / | / | / | / | / | /
COc1ccccc1OCc1csc(NC(=O)c2ccco2)n1 | 3.4 | -7.5 | . | -19 | . | . | . | . | . | . | . | .
CC(C)OCC(O)CS(=O)(=O)Cc1ccccc1 (stereo unspecified) | . | . | . | . | -90.2 | . | . | . | . | . | . | . | RGS-Gao=68.5
O=S(=O)(NCc1ccccc1)c1ccc2c(c1)OCCO2 | / | / | / | / | / | . | . | . | . | . | . | .
COC(=O)Nc1cc([N+](=O)[O-])ccc1OC | . | . | . | . | . | . | / | / | / | / | / | /
COCCCN1CN(Cc2ccccc2)CNC1=S | . | . | . | . | -3.3 | . | . | . | . | . | . | . | RGS-Gao=79
COc1ccc(CNC(=O)C2CCCN2S(=O)(=O)c2ccc(F)cc2)cc1 (stereo unspecified) | . | . | . | . | . | . | / | / | / | / | / | /
COc1ccc(CSc2nnc(SCc3ccc([N+](=O)[O-])cc3)s2)cc1 | . | . | . | . | . | . | / | / | / | / | / | /
CC(=O)N1CCN(c2ccc(NCc3cccs3)cc2)CC1 | 46 | 40 | . | 50 | . | . | . | . | . | . | . | .
COc1ccccc1Nc1nc(N)nc(CN2CCC(Cc3ccccc3)CC2)n1 | 165[activator] | 162[activator] | . | 178[activator] | . | . | . | . | . | . | . | .
CC1Cc2ccccc2N1C(=S)NC(=O)c1ccco1 (stereo unspecified) | . | ? | . | . | . | . | / | / | / | / | / | /
O=C(COc1ccccc1)NC(=S)Nc1ccc(Br)cn1 | . | ? | . | . | . | / | / | / | / | / | / | /
Cc1ccccc1C(=NCCCN(C)C)c1ccccc1C | . | . | . | . | . | . | / | / | / | / | / | /
Cc1nnc(SCC(=O)N2CCN(c3ccccc3)CC2)n(N)c1=O | . | . | . | . | . | . | / | / | / | / | / | /
CCNc1nc(NC(C)CC)nc(ON=C(C)C)n1 (stereo unspecified) | . | ? | . | . | . | . | / | / | / | / | / | /
Cc1nnc(N2CCOCC2)c2nn(-c3ccccc3)c(C)c12 | 146.9[activator] | . | . | . | . | . | . | . | . | . | . | . | RGS-Gao=148.8
Cc1c(-c2n[nH]c(=S)n2-c2ccc(C(F)(F)F)cc2)nnn1-c1ccccc1 | . | . | . | . | . | . | / | / | / | / | / | /
CCCCNC(=O)c1c(CSc2ccccc2)noc1C(=O)NCc1ccccc1 | . | ? | . | . | . | / | / | / | / | / | / | /
CCOc1ccc(S(=O)(=O)NC2CCCCCC2)cc1 | 50 | 35 | . | 46 | . | . | . | . | . | . | . | .
SMILES | RGS8-Gao | RGS7-Gao reg | Avidin bead fluor | RGS4-Gao reg | RGS16-Gao | GSH bead fluor | Biotin-avidin | RGS8-Gao confirm | RGS7-Gao single | RGS16-Gao conf | RGS4-Gao confirm | RGS19-Gao single | others
O=C(NCc1ccc(Cl)cc1)c1ccc(N2CCCC2=O)cc1 | . | . | . | . | . | . | / | / | / | / | / | /
Cc1ccc(C)n1-c1ccc(C(=O)O)cc1 | . | 39 | . | . | . | . | . | . | . | . | . | . | RGS-Gao=66
COCC(=O)NC1(c2nnnn2CCOC(=O)Nc2ccc(Cl)cc2)CCCCC1 | . | 255[activator] | 68 | . | . | . | . | . | . | . | . | . | RGS-Gao=116
Cc1cc(C)nc(NC(=NCCc2c[nH]c3ccccc23)NC(=O)Nc2ccc(Cl)c(Cl)c2)n1 | . | . | . | . | 13 | . | . | . | . | . | . | . | RGS-Gao=108
CC1(c2nnc(-c3ccncc3)o2)CC(c2ccc([N+](=O)[O-])cc2)=NO1 (stereo unspecified) | . | ? | . | . | . | / | / | / | / | / | / | /
O=C(N[C@H](C(=O)O)c1ccccc1)C1CCC(Cn2nnc3ccccc3c2=O)CC1 (stereo partly specified) | . | ? | . | . | . | / | / | / | / | / | / | /
NCC(c1ccccc1)(c1ccccc1)c1ccccc1 | . | . | . | . | 24 | . | . | . | . | . | . | . | RGS-Gao=98
CCC12CN3CCN(CC(C3)/C1=N\NC(=O)c1ccc(F)cc1)C2 | 55 | 43 | . | 42 | . | . | . | . | . | . | . | .
CCC(Cc1ccccc1)NC(=O)C1=C(C)C(=O)OC12CCC(C)CC2 (stereo unspecified) | 55.6 | 31.9 | . | . | . | . | . | . | . | . | . | . | RGS-Gao=59.0
COc1ccc(C(=O)/C=C/c2ccc(OC(=O)c3cc(OC)c(OC)c(OC)c3)cc2)cc1 | 159.0[activator] | . | . | . | . | . | . | . | . | . | . | . | RGS-Gao=119.5
Cc1ccc(CSc2nnc(-c3ccncc3)n2N)cc1 | . | ? | . | . | . | / | / | / | / | / | / | /
CN(C)S(=O)(=O)c1cccc(NC(=S)NN=C(Cc2ccccc2)Cc2ccccc2)c1 | 54 | . | . | . | . | . | . | . | . | . | . | . | RGS-Gao=91
